The supplement of paper PMC9694430

What was measured:
Assay in all cases: thermal shift delta Tm vs DMSO control; higher = stronger stabilization (binding)
Settings in all cases: 12.5 µM; protein concentration 2 µM
[1] = system: LOC_OS04G57630-cb004
How it was run: (§1)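 Purified, E. coli-expressed rice kinase domain constructs were tested by differential scanning fluorimetry in 96-well plates: 19.5 μl of 2 μM kinase in 100 mM potassium phosphate pH 7.5, 150 mM NaCl, 10% glycerol, 5 × SYPRO Orange, plus compound in DMSO. Fluorescence was read from 25°C to 95°C at 0.05°C/s. Melting temperatures came from Boltzmann fits, and the shift is the triplicate mean relative to protein with DMSO alone.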

[2] = system: LOC_OS05G07850-cb002
How it was run: as §1

[3] = system: LOC_OS05G16824-cb004
How it was run: as §1

[4] = system: LOC_OS05G28520-cb001
How it was run: as §1

[5] = system: LOC_OS05G30820-cb001
How it was run: as §1

[6] = system: LOC_OS05G43570-cb004
How it was run: as §1

[7] = system: LOC_OS06G16330-cb003
Sequence of LOC_OS06G16330-cb003 (as listed by the source): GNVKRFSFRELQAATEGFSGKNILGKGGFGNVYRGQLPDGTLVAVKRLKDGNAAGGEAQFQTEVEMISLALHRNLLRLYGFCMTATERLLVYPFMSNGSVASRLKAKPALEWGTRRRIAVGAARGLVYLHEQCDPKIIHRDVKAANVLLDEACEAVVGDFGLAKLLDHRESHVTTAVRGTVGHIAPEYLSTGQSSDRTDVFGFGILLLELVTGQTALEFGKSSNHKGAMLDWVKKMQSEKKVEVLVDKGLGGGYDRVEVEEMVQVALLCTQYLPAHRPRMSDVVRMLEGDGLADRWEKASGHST
How it was run: as §1

[8] = system: T1, LOC_OS06G22820-cb001
T1 sequence (whole entry): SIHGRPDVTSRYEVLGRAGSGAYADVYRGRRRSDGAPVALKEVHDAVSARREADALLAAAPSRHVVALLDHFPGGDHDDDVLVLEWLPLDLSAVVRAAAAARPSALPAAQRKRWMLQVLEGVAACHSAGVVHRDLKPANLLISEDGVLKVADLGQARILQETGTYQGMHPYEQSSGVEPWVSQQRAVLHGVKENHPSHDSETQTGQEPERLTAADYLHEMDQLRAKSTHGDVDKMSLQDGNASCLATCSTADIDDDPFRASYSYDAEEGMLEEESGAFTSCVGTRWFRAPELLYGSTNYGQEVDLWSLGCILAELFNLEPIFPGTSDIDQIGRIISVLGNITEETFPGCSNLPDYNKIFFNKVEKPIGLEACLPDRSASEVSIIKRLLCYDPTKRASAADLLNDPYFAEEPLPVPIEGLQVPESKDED
How it was run: as §1

[9] = system: LOC_OS07G06570-cb004
How it was run: as §1

[10] = system: LOC_OS07G07230-cb001
How it was run: as §1

| SMILES | thermal shift delta Tm [1] [°C] | thermal shift delta Tm [2] [°C] | thermal shift delta Tm [3] [°C] | thermal shift delta Tm [4] [°C] | thermal shift delta Tm [5] [°C] | thermal shift delta Tm [6] [°C] | thermal shift delta Tm [7] [°C] | thermal shift delta Tm [8] [°C] | thermal shift delta Tm [9] [°C] | thermal shift delta Tm [10] [°C] |
| --- | --- | --- | --- | --- | --- | --- | --- | --- | --- | --- |
| CC(C)(C)NS(=O)(=O)c1cncc(-c2cc(F)c3nc(N)nn3c2)c1 | 0.3 | 1.74 | 0.61 | 0.78 | 0.53 | 0.59 | 0.88 | 0.87 | 1.73 | 0.06 |
| Cn1cnc2c(F)c(Nc3ccc(Br)cc3Cl)c(C(=O)NOCCO)cc21 [Selumetinib (AZD6244)] | -0.08 | -0.01 | -2 | 0.43 | 0.51 | 0.42 | 0.02 | 0.61 | 0.8 | 0.42 |
| CC(C)(C)c1cnc(CSc2cnc(NC(=O)C3CCNCC3)s2)o1 | -0.47 | 0.35 | -1.08 | 0.48 | 0.47 | 0.31 | 0.18 | 2.84 | 0.7 | -0.01 |
| COc1ccc(S(=O)(=O)N(CCO)c2ccccc2CN(C)C/C=C/c2ccc(Cl)cc2)cc1 [KN-93 Phosphate] | 0.49 | 0.97 | 1.97 | 0.31 | 0.17 | 0.27 | -0.14 | 0.35 | 1.18 | 0.21 |
| COc1nccnc1NS(=O)(=O)c1ccc(NC(=O)/C=C/c2ccc([N+](=O)[O-])s2)cc1 [Necrosulfonamide] | -0.33 | -1.15 | -2.3 | -0.14 | 0.41 | 0.39 | -0.03 | 0.79 | 0.22 | 0.63 |
| CCCCNc1ncc(-c2ccc(CN3CCOCC3)cn2)c(NC2CCC(O)CC2)n1 (stereo not given) | 4.09 | 9.44 | 8.95 | 0.2 | 0.7 | 0.43 | 9.08 | 0.1 | 0.37 | 0.71 |
| CNC(=O)c1ccccc1Nc1nc(Nc2ccc(N3CCOCC3)cc2OC)ncc1Cl | 1.29 | 11.8 | 5.34 | 0.37 | 0.69 | 0.1 | 4.89 | 0.54 | 1.58 | 0.57 |
| O=C1NC(=O)C(c2cnc3ccccn23)=C1c1cn2c3c(cc(F)cc13)CN(C(=O)N1CCCCC1)CC2 | 0.36 | 5.85 | 3.38 | 1.1 | 0.39 | 0.48 | -0.6 | 1.42 | 2.11 | 0.29 |
| CN(C)C/C=C/C(=O)Nc1cc2c(Nc3ccc(F)c(Cl)c3)ncnc2cc1O[C@H]1CCOC1 [Afatinib (BIBW2992) Dimaleate] | 1.02 | 7.65 | -0.29 | 0.44 | 0.24 | 0.46 | 2.05 | 0.61 | 1.27 | 0.08 |
| O=C1NCCc2[nH]c(-c3ccncc3)cc21 | 0.34 | 4.2 | -2.22 | 0.25 | 0.53 | 0.46 | 1.3 | 0.55 | 0.4 | 0.42 |
